Assay in all cases: NCI-60 one-dose screen, 48 h (100 = growth as untreated, 0 = no growth, -100 = all killed)
Holding throughout (conditions): 10 µM unless noted

The test system of assay [1] is BT-549 breast.
The test system of assay [2] is MDA-MB-435 melanoma.
In assay [3] the test system is SW-620 colon.
Assay [4] relates to MCF7 breast.
Assay [5] concerns HCT-116 colon.
For assay [6], the system named is HCC-2998 colon.
In assay [7] the test system is KM12 colon.

About 83,000 compounds went through this panel and 20% of them were active in at least one assay; those are over-represented in the sample as a whole.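 Assay: single dose, 48 h. Readout: percent growth (0 = no net growth; negative = cell death). Active: <10.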 A number with no mark means an inactive call. The source made the active and inactive calls.

Regarding `COc1cc(/C=C/C(=O)c2ccc(NC(=O)CSc3nnc(-c4cc(OC)c(OC)c(OC)c4)n3-c3ccccc3)cc2)cc(OC)c1OC`, the growth was -19.6% (active) in assay [1]; -36.1% (active) in assay [2]; -76.4% (active) in assay [3]; 11.2% in assay [4]; -80.6% (active) in assay [5]; -91.8% (active) in assay [6]. The growth in assay [7] is -6.65% (active).
In the case of `CCCCN(CCCC)CC(CN(CC)CC)OC(=O)Nc1ccccc1` (stereo not given), the growth in assay [1] was 88.4%; in assay [2], 102%; in assay [3], 74.1%; in assay [4], 79.4%; in assay [5], 56.5%; in assay [6], 85.1%. The growth in assay [7] is 93.9%.
Consider `C=C(C)[C@@H]1CC[C@]2(C(=O)OCCOCCOCC[P+](c3ccccc3)(c3ccccc3)c3ccccc3)CC[C@]3(C)[C@H](CC[C@@H]4[C@@]5(C)CC[C@H](C)C(C)(C)[C@@H]5CC[C@]43C)[C@@H]12`, for which the growth was -93% (active) in assay [1]; -93.7% (active) in assay [2]; -83.5% (active) in assay [3]; -77% (active) in assay [4]; -88.4% (active) in assay [5]; -85.5% (active) in assay [6]. Besides, in assay [7], the growth was -81.3% (active).
On to `O=C(Nc1ccc2ncnc(Nc3ccc(F)c(Cl)c3)c2c1)c1ccccc1`, for which the growth was 74.2% in assay [1]; 80.4% in assay [2]; 88% in assay [3]; 47.2% in assay [4]; 47.2% in assay [5]; 98.7% in assay [6]. In assay [7], the growth is 79.6%.
Regarding `C[C@@H]1C(=O)[C@@H]2C[C@@H](O)[C@@H](O)C[C@]2(C)[C@H]2CC[C@@]3(C)C(=C12)CC[C@@H]3[C@@](C)(O)[C@H](O)CCC(C)(C)O`, the growth was 102% in assay [1]; 108% in assay [2]; 106% in assay [3]; 104% in assay [4]; 103% in assay [5]; 97.3% in assay [6]. Besides, in assay [7], the growth was 114%.
With `CC[C@H](Nc1ncnc2nc[nH]c12)c1nc2cccc(CC(=O)c3ccc(C(=O)NO)cc3)c2c(=O)n1-c1ccccc1`, the growth is 85.8% in assay [1]; 97.6% in assay [2]; 96.3% in assay [3]; 77.9% in assay [4]; 90.5% in assay [5]; 88.9% in assay [6]. Besides, the growth in assay [7] is 93.5%.
For the compound `C#C[C@@]1(O)[C@@H](CO)O[C@@H](n2cc(Br)c3c(N)ncnc32)[C@@H]1O`, the growth in assay [1] was -45.5% (active); in assay [2] it was 14.6%; in assay [3] it was -0.395% (active); in assay [4] it was -18.4% (active); in assay [5] it was 3.16% (active); in assay [6], -22% (active). Also, the growth in assay [7] was 8.07% (active).
As to `O=C1[C@@H](OS(=O)(=O)CC(F)(F)F)[C@H](c2ccc(F)cn2)N1c1cc2c3ccccc3ccc2c2ccccc12`, the growth in assay [1] was 66.2%; in assay [2], 30.5%; in assay [3], 47.6%; in assay [4], 64%; in assay [5] it was 79.3%; in assay [6], 105%. Also, in assay [7], the growth is 87%.
With `O=CN1N=C(c2ccc(Cl)cc2)CC1c1cccc(Nc2ccnc3cc(C(F)(F)F)ccc23)c1` (stereo not given), the growth was 53.9% in assay [1]; 54.3% in assay [2]; 89.8% in assay [3]; 38% in assay [4]; 56.3% in assay [5]; 76.7% in assay [6]. For the same compound, the growth in assay [7] is 59.2%.
With `Cc1ccc(SC2c3ccc(C)cc3Oc3nc(N)c(C#N)c(N)c32)cc1` (stereo not given), the growth was 78.9% in assay [1]; 91.6% in assay [2]; 64.6% in assay [3]; 5.14% (active) in assay [4]; 81.7% in assay [5]; 103% in assay [6]. Besides, in assay [7], the growth is 96.8%.
In the case of `COC(=O)[C@]1(C)CCC[C@]2(C)[C@H]3C[C@H]4C(C(C)C)=C[C@]3(CC[C@H]21)[C@@H]1C(=O)N(CCC#N)C(=O)[C@@H]14`, the growth in assay [1] was 59.5%; in assay [2] it was 86.5%; in assay [3], 89.9%; in assay [4], 72.2%; in assay [5] it was 70.8%; in assay [6], 94.1%. In addition, the growth in assay [7] was 82.7%.
Consider `COc1ccc2nc3nc4ccc[nH]c4cc3c2c1`, for which the growth was 84.1% in assay [1]; 101% in assay [2]; 95.7% in assay [3]; 5.69% (active) in assay [4]; 104% in assay [5]; 101% in assay [6]. In addition, the growth in assay [7] was 52.1%.
Regarding `O=Cc1[nH]c(Sc2ccccc2)c2ccccc12`, the growth in assay [1] is 53.4%; in assay [2], 81.7%; in assay [3], 81.1%; in assay [4], 72.2%; in assay [5] it was 60.6%; in assay [6] it was 109%. Further, the growth in assay [7] was 81.2%.
As for `Cc1nccc2c3ccc(OCc4cn(-c5ccccc5)nn4)cc3n(CCCc3ccccc3)c12`, the growth in assay [1] was 81.3%; in assay [2], 87.7%; in assay [3], 69%; in assay [4], 51.3%; in assay [5] it was 54%; in assay [6], 102%. In addition, in assay [7], the growth was 78%.
In the case of `CCCCCOC(=O)c1ccccc1O`, the growth in assay [1] is 93.4%; in assay [2] it was 102%; in assay [3] it was 105%; in assay [4], 87.6%; in assay [5], 98.9%; in assay [6], 109%. The growth in assay [7] was 105%.

The values are drawn from PubChem BioAssay (NCI).
